Shown are actives, neighbours in structure and some others; about 0.74% of the full set was active somewhere.
Vif-APOBEC3G blk = inhibitors of Vif-APOBEC3G interaction; Q9HC16; HeLa A3G-eYFP + Vif (tagged APOBEC3G with the HIV-1 protein that degrades it), YFP fluorescence, overnight; Potency, µM (top dose mostly 46.1 µM), actives largely listed as inhibitors; 0.076% of 410,000 active; AID 602310; note: nearly all actives have a fitted effect of over 60% in size
Target sequence (Q9HC16 whole entry, looked up): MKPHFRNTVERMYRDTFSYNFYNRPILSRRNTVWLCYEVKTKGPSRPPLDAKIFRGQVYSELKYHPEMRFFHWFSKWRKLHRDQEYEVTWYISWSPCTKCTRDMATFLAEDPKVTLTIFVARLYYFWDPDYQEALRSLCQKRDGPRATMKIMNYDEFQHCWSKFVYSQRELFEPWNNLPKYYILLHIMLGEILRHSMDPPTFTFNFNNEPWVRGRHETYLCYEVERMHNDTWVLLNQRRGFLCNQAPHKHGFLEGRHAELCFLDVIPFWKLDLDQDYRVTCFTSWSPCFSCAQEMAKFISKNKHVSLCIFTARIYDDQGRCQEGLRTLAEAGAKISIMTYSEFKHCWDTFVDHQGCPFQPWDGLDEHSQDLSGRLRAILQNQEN
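HeLa cells stably expressing Vif and C-terminally eYFP-tagged A3G, seeded overnight at 37 deg C, then exposed to compound by pintool overnight at 37 deg C. Rise in yellow fluorescence (Ex 488/Em 500-530, Acumen) marks blocked Vif-driven A3G degradation.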
PINK1 modulator = changes PINK1 expression; PINK1 immunofluorescence, high-content cytometry, 24 h; Potency, µM (titrated, usually from 76.6 µM), hits mostly activators; 0.2% of 410,000 active; AID 624263; active = well fitted activation curve with a large enough effect; inconclusive = small, poorly fitted or top-dose-only effect; cell line not stated here; note: nearly all actives have a fitted effect of over 65% in size
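PINK1 protein, normally rapidly degraded, was detected by immunofluorescence after 24 hour compound treatment of a stable cell line. Titration data (5 concentrations) came from laser-scanning cytometry, with CCCP-treated wells as controls.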
Vif-APOBEC3F blk = Vif-A3F binding inhibition | Potency, µM (top dose mostly 46.1 µM) | HeLa A3F-eYFP + Vif (tagged APOBEC3F with the HIV-1 protein that degrades it), YFP fluorescence increase | 0.2% of 390,000 active | AID 602313; note: nearly all actives have a fitted effect of over 65% in size
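HeLa cells stably expressing Vif plus C-terminally eYFP-tagged A3F were seeded, incubated overnight at 37 deg C, dosed with compound, incubated overnight again at 37 deg C. Yellow fluorescence (Ex 488/Em 500-530) reported blocked Vif-mediated A3F-eYFP degradation.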
Akt phos inh = blocks phosphorylation of Akt; Neuro2A IGF-stimulated pAkt S473 HTRF, 20 min; stronger effect = lower value; activity change, % for hits at 50 µM; 0.32% of 360,000 active; AID 651550; in the data active = activity change below about -80%; inconclusive = mostly about -51% to -80%
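Single-point screen (50 µM final compound) in Neuro2A cells stimulated 20 min with 6 nM IGF at 37 deg C. After lysis, Ser473-phosphorylated Akt read by HTRF (ex 330 nm, em 615/665 nm) as the 665/615 ratio.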
LDHA inh = blocks human lactate dehydrogenase A; AID 1347041; purified LDHA, NADH/diaphorase-resazurin fluorescence; stronger effect = lower value; P00338; 0.15% of 480,000 active; activity change, % (values are at about 110 or 230 µM); in the data active = activity change below about -30%; inconclusive = mostly about -25% to -30%
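Resorufin fluorescence (ex540/em590), read at 0 and 20 min after diaphorase/resazurin addition, reports the NADH left after a 5 min room-temperature reaction of 2 nM human LDH5 with 0.06 mM NADH and 0.2 mM pyruvate.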
GRP78 ERSR act = inducers of ER stress response in human glioma cells; U87-MG GRP78 promoter luciferase reporter, 16 h; Potency, µM, most hits filed as activators; 0.02% of 420,000 active; note: series mostly up to about 76 µM; nearly all actives have a fitted effect of over 35% in size
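Stably transfected U87-MG glioma cells carrying a GRP78-based luciferase sensor; 16 h compound incubation. Luminescence end-point read 10 min after Bright-Glo addition at room temperature.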
Numbers stand for hits; – = inactive; ? = inconclusive; · = no result given; ! = not active in a repeat. Unless noted, calls come from the whole dose curve; as a rule, active = well fitted curve in the direction sought with a large enough effect; inconclusive = small, poorly fitted or top-dose-only effect, or another doubt; inactive = no such curve, though single readings can be large; an effect the other way counts as inactive or inconclusive.

SMILES | Vif-APOBEC3G blk | PINK1 modulator | Vif-APOBEC3F blk | Akt phos inh | LDHA inh | GRP78 ERSR act
CCCc1nnc(NC(=O)c2cc(=O)c3ccc(C)c(C)c3o2)s1 | · | · | · | · | – | ·
Cc1cccc(/N=C/c2c(O)[nH]c3ccccc23)n1 | – | – | – | – | – | –
Nc1c(C(=O)C2CC2)sc2nc(-c3cccs3)cc(C(F)(F)F)c12 | – | ? | 0.631µM | – | – | –
Cc1cc(N2C(=O)C(O)=C(C(=O)c3cc4ccccc4o3)C2c2ccc(OC(C)C)cc2)no1 (stereo not drawn) | – | 28.2µM | – | · | – | –
O=S(=O)(NCCCn1ccc2ccccc21)c1ccccc1F | · | · | · | · | – | ·
CCOc1cc(C)c(Cl)cc1S(=O)(=O)N1CCCC1 | – | – | – | -119% | – | –
O=[N+]([O-])c1ccc(Sc2ccc(NC(=S)Nc3ccccc3)cc2)cc1 | · | · | · | · | – | ·
O=C(Nc1ccccc1)c1n[nH]c(Cn2cncn2)n1 | – | – | – | – | – | –
Cc1ccc(O)c(N=CC2=C(O)c3ccccc3C2=O)c1 | – | – | – | – | – | 32µM
CCOC(=O)CN1C(=O)C2Cc3ccccc3CN2C1=S (stereo not drawn) | – | – | – | – | -30.7 | –
CCNc1ccc(-c2nc(-c3ccncc3)no2)cc1[N+](=O)[O-] | – | 14µM | – | · | – | –
Cc1ccc(C(Sc2ccccc2)C(Cn2cncn2)C(=O)c2ccccc2)cc1 (stereo not drawn) | – | – | – | -104% | – | –
COC(=O)c1cc(NC(=O)CSc2nc(C)cc(=O)[nH]2)cc(C(=O)OC)c1 | – | – | – | -106% | – | –
O=C(NCc1ccc(F)cc1)c1cccc2c1C(=O)c1ccc(N3CCC(Cc4ccccc4)CC3)cc1S2(=O)=O | ? | – | 25.1µM | – | – | –
CCOC(=O)/C(=N\Nc1ccc(Cl)cc1)c1csc(Nc2ccccc2)n1 | – | – | – | – | – | –
O=C(NNC(=O)c1c(O)c2ccccc2[nH]c1=O)c1ccccc1 | – | – | – | – | – | –
Cc1ccccc1CCNC(=O)c1[nH]c2ccccc2c1Cl | · | · | · | · | – | ·
O=[N+]([O-])c1ccc(N2CCN(C(=S)Nc3ccccc3)CC2)cc1 | – | – | – | – | – | –
Nc1c(C(=O)N/N=C/c2ccccc2Cl)oc2nc(-c3ccccc3)cc(-c3ccco3)c12 | ? | – | 7.1µM | – | – | –
Cc1ccc(SCCN2CCN(Cc3ccccc3)CC2)cc1 | – | – | – | – | -30.9 | –
CCn1nc(C)c(C(=O)Nc2cc(Oc3ccc(Cl)cc3)cc([N+](=O)[O-])c2)c1C | ? | 10µM | – | – | – | –
Cc1cc(NCc2ccccc2)nc(N2CCOCC2)n1 | – | – | – | -113% | – | –
Cn1c(=O)[nH]c(=O)c2c1nc(OC(=O)c1ccccc1)n2CC(O)COc1ccc(F)cc1 (stereo not drawn) | – | – | – | – | – | –
O=C1CC(C(=O)Nc2cccc3ccccc23)C2(CCCC2)O1 (stereo not drawn) | – | – | – | – | – | –
CC(/C=C1\SC(=S)N(CCC(=O)Nc2ccc(O)cc2)C1=O)=C\c1ccccc1 | – | – | – | – | – | –
SMILES | Vif-APOBEC3G blk | PINK1 modulator | Vif-APOBEC3F blk | Akt phos inh | LDHA inh | GRP78 ERSR act
CCCc1c(CC)c(=N)c2ccccc2n1C | – | – | – | – | -44.7 | –
CSc1nc(-c2ccc(C)cc2)[nH]c1S(=O)(=O)c1ccccc1 | – | – | – | -106% | – | –
CN1CCN(C(=O)c2ccc3c(=O)n(Cc4ccc5c(c4)OCO5)c(=S)[nH]c3c2)CC1 | · | – | · | · | – | ·
COc1ccc(C(Nc2ncc(C(F)(F)F)cc2Cl)c2nccn2C)cc1 (stereo not drawn) | · | · | · | · | – | ·
O=C(Cn1nc(CNc2ccc(Cl)cc2)[n+]2c1CCCCC2)c1ccc(Br)cc1 | – | – | – | – | – | –
COc1ccccc1N1CCN(C(=O)C(F)F)CC1 | – | – | – | · | – | –
CC(C)Sc1nc2c(c(=O)[nH]c(=O)n2C)n1Cc1ccccc1 | – | – | ? | – | -30! | –
COc1ccc([C@@H]2CC(=O)C3=C(C2)Nc2[nH][nH]c(=O)c2[C@H]3c2cccc(Br)c2)cc1OC | · | · | · | · | – | ·
Cn1c(=O)c2c(ncn2CC(=O)NC(=O)NC2CCCC2)n(C)c1=O | · | · | · | · | -34 | ·
O=C(CN1C(=O)S/C(=C\c2cc(Cl)c(O)c(Cl)c2)C1=O)Nc1ccccc1 | ? | – | 13µM | – | – | –
Cc1ccc2c(Cl)c(C)c(N3CCCC3)nc2n1 | – | – | 22.4µM | – | – | –
O=C1CS(=O)(=O)C2(C(=O)N(Cc3ccccc3F)c3ccccc32)N1c1ccc(F)c(Cl)c1 (stereo not drawn) | · | · | · | · | – | ·
CCc1ccc(CNC(=O)c2cccn3c(=O)c4ccccc4nc23)cc1 | · | · | · | · | – | ·
N#CCc1ccc(NC(=O)/C=C/c2ccc([N+](=O)[O-])o2)cc1 | 6.31µM | – | 2.51µM | – | – | –
O=S(=O)(/C=C/c1ccccc1)NC1CCCCCC1 | – | – | – | – | – | –
COc1cc(SC)ccc1C(=O)OC(C(=O)c1ccccc1)c1ccccc1 (stereo not drawn) | · | · | · | · | -33 | ·
COCc1c(C(=O)N2CCN(Cc3nc4ccccc4s3)CC2)oc2ccccc12 | – | – | – | – | -33 | –
O=C1NC(=Nc2cccnc2)S/C1=C\c1cccc(F)c1 | – | – | – | – | – | –
CCc1ccccc1NC(=O)c1nn(-c2ccccc2)c(=O)c2ccccc12 | · | · | · | · | – | ·
Cc1cccc(-n2c(SCCC(=O)O)nnc2-c2cccs2)c1C | – | – | – | -115.5% | – | –
Cc1ccccc1OCCN(C)C(=O)c1cc(=O)c2ccccc2o1 | · | · | · | · | – | ·
Cc1nn(CCCC(=O)Nc2cc(Oc3ccc(F)cc3)cc([N+](=O)[O-])c2)c(C)c1[N+](=O)[O-] | – | – | – | – | – | –
CCC(OC(=O)c1cc2sccc2n1C)C(=O)NCC1CCCO1 (stereo not drawn) | – | – | – | – | – | –
O=C(/C=C/c1ccco1)c1cccs1 | · | · | · | · | – | ·
Cc1ccc(S(=O)(=O)CCc2nc3ccccc3s2)cc1 | – | – | – | -101% | – | –
SMILES | Vif-APOBEC3G blk | PINK1 modulator | Vif-APOBEC3F blk | Akt phos inh | LDHA inh | GRP78 ERSR act
CCOC(=O)/C(=N/Nc1ccccc1)c1csc(Nc2ccccc2)n1 | – | 11µM | – | – | – | –
Cc1ccc(-c2n[nH]c(=O)c3ccccc23)cc1S(=O)(=O)N(C)C | – | – | – | – | – | –
c1ccc2c(SCc3cn4ccccc4n3)ncnc2c1 | · | · | · | · | – | ·
CC12CCC(C/C1=N\OC(=O)c1ccc(F)cc1)C2(C)C (stereo not drawn) | – | – | · | -96.4% | – | –
COc1ccc(S(=O)(=O)NCCSCc2ccccc2C)cc1Br | – | – | – | -114% | – | –
O=C(O)CN1C(=O)/C(=C/c2ccc(-c3cccc(Cl)c3)o2)SC1=S | · | · | · | · | -62.6 | ·
COc1ccc(C(=O)c2sc3nc(-c4ccc(C)cc4)cc(C(F)(F)F)c3c2N)cc1 | 8.91µM | – | 1.26µM | · | – | –
